Laboratory results as given in PubChem BioAssay (Tox21).
Calls of active or inactive are those of the source. The call rests on the fitted dose curve; in most records, active means well fitted activation curve with a large enough effect in the repeat runs; inconclusive means weak or mixed curves; inactive means flat fitted curve, though single readings scatter.

assay: A CellTox Green Cytotoxicity Assay to monitor cytotoxicity in HepG2 cells - 0 hour (AID 1224882); details: CellTox Green fluorescence; series mostly up to 76.8 µM; cytotoxicity: at the top concentration; further: nearly all actives have a fitted effect of over 35% in size
Source text: National Center for Advancing Translational Sciences [NCATS]
NIH Chemical Genomics Center [NCGC]
U.S. Environmental Protection Agency [EPA]
National Institutes of Environmental Health Sciences [NIEHS]
National Toxicology Program [NTP]
Cell-based models are critical for drug discovery. Determining the natural cytotoxic effects resulting from test compounds is an essential research activity. A CellTox Green Cytotoxicity Assay to monitor cytotoxicity in real time of continues cell culture during 40 hours of the compound treatment was used to screen Tox21 10K library compounds in HepG2 cells. CellTox Green Cytotoxicity Assay is a nonlytic, homogeneous, biofluorescent method to measure cytotoxicity in cell culture after experimental manipulation. The assay system uses a proprietary asymmetric cyanine dye that is excluded from viable cells but preferentially stains the dead cell's DNA. […] Viable cells produce no appreciable increases in fluorescence. Therefore, the fluorescence signal produced by the binding interaction with dead cell DNA is proportional to cytotoxicity.
The mixture of HepG2 cell suspension and reagents were dispensed at 600cells/6 ul/well in 1536-well tissue culture treated black solid bottom plates using a Multidrop dispenser. After the assay plates were incubated at a 37 C/5% CO2 incubator for 5 hours, 23 nL of compounds dissolved in DMSO, positive and negative controls was transferred to the assay plate by a pintool work station. The plates were incubated at 37 C for 40 hours. The fluorescence intensity were measured at 0h, 8h, 16h, 24h, 32h and 40h time points using ViewLux plate reader during compound treatment.
On the % scale 0 is the no-effect control and ±100 the full control effect.

| SMILES | cytotoxicity |
| --- | --- |
| NNS(=O)(=O)c1ccc(Oc2ccc(S(=O)(=O)NN)cc2)cc1 | 5.2% (inactive) |
| OCCN(CCO)c1ccccc1 | -6.7% (inactive) |
| CCOC(=O)CS | -6.95% (inactive) |
| CC1=NN(c2cc(Cl)c(S(=O)(=O)O)cc2Cl)C(=O)C1N=Nc1ccc(S(=O)(=O)O)cc1 (stereo not given) | -6.71% (inactive) |
| CCCNC(C)C(=O)Nc1c(C)csc1C(=O)OC (stereo not given) | -4.35% [at 35.3 µM] (inactive) |
| CC/C=C\CCOC(=O)C(C)C | -0.595% (inactive) |
| CCN(CC)CCNC(=O)COc1ccc(Cl)cc1 | -4.6% [at 35.3 µM] (inactive) |
| COc1cc2c(cc1N)oc1ccccc12 | 0.781% (inactive) |
| CC[C@H]1CC[C@H](NCc2cc3c(cc2OC)[C@H]2C[C@H]2C(=O)N3C)[C@H](c2ccccc2)N1 | 5.2% (inactive) |
| Cc1nc(-c2ccccn2)ncc1C(=O)Nn1cc(C)c2cc(F)ccc21 | 9.39% (inactive) |
| CCOc1ccc2nc(N)sc2c1 | 0.8% (inactive) |
| NCCC(O)(P(=O)(O)O)P(=O)(O)O | -13.6% [at 35.3 µM] (inactive) |
| Oc1ccccc1F | 2.25% (inactive) |
| CC(C)C[C@H](NC(=O)OCC1c2ccccc2-c2ccccc21)C(=O)O | -6.89% (inactive) |
| Cc1cccc(C)c1NC(=O)CN1CCCCCC1 | 0.898% [at 35.3 µM] (inactive) |
| N#Cc1ccc(C(c2ccc(C#N)cc2)n2cncn2)cc1 | -3.93% [at 35.3 µM] (inactive) |
| COc1ccc2nc(NC(=O)Nc3ccccc3)sc2c1 | 8.67% [at 35.3 µM] (inactive) |
| CC1(O)CSC(C)(O)CS1 (stereo not given) | 1.3% (inactive) |
| CN1CCN(N)CC1 | 15.1% [at 35.3 µM] (inactive) |
| CCC(=O)c1ccc2c(c1)N(CCCN(C)C)c1ccccc1S2 | -16.3% [at 35.3 µM] (inactive) |

| SMILES | cytotoxicity |
| --- | --- |
| CN(C)C(=O)NC1(c2ccccc2)CCN(CCC[C@]2(c3ccc(Cl)c(Cl)c3)CCCN(C(=O)c3ccccc3)C2)CC1 | -1.48% [at 15.8 µM] (inactive) |
| O=C(O)CN(CCN(CC(=O)O)CC(=O)O)CCN(CC(=O)O)CC(=O)O | 20.5% [at 15.8 µM] (inactive) |
| CCCCC(CC)COC(=O)COc1cc(Cl)c(Cl)cc1Cl (stereo not given) | 5.01% (inactive) |
| CC(C)C1=CC2=CC[C@@H]3[C@](C)(CCC[C@@]3(C)C(=O)O)[C@H]2CC1 | 3.15% (inactive) |
| COc1cc(C)ccc1C(C)C | 5.54% (inactive) |
| O=C1CCCCC1C1CCCCC1 (stereo not given) | 0.0641% (inactive) |
| CCc1cc(Cl)c(OC)c(C(=O)NC[C@@H]2CCCN2CC)c1O | 1.8% [at 35.3 µM] (inactive) |
| O=C1C=CC(=O)O1 | -1.22% (inactive) |
| CCOC(=O)NCCC[Si](OCC)(OCC)OCC | 3.04% (inactive) |
| Cc1cc2nc(N)sc2cc1C | -1.3% (inactive) |
| CCN1CC(CCN2CCOCC2)C(c2ccccc2)(c2ccccc2)C1=O (stereo not given) | 4.65% [at 35.3 µM] (inactive) |
| O=C1N(c2ccccc2)c2ccccc2C1(Cc1ccncc1)Cc1ccncc1 | 2.79% [at 35.3 µM] (inactive) |
| OCC(CBr)(CBr)CBr | 0.107% (inactive) |
| CCOC(=O)c1ccccc1O | -5.01% [at 35.3 µM] (inactive) |
| C[C@@H](N)C(=O)O | 5.23% [at 35.3 µM] (inactive) |
| CCNCCO | 2.31% (inactive) |
| NC1=NCC2c3ccccc3Cc3ccccc3N12 (stereo not given) | -32.2% [at 35.3 µM] (inactive) |
| CC(C)=CCCC(C)CCOC=O (stereo not given) | 0.11% (inactive) |
| Nc1cccc(S(=O)(=O)O)c1 | -0.0664% (inactive) |
| CCCNC(C)(C)COC(=O)c1ccccc1 | 0.388% [at 35.3 µM] (inactive) |
